Measured values as given in PubChem BioAssay AID1159580 (chemical genetic matrix, 2015).
Several values for one entry are separate records, joined by “and”; a condition that tells them apart may be missing. Equal entries are not always repeated. The whole screen tested about 5,500 compounds, of which about 2,000 (36%) were called active. Another 18% or so got no clear call; they are omitted. No stated cut-off is given here; in the data, active means normalized growth mostly below about 0.91 (no sharp cut-off); inconclusive means no clear call, values can overlap the other calls; inactive means mostly above about 0.92. The list shows a part of the results.

Assay: chemical genetic growth profiling, strain panel (AID 1159580);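 further: tested at 20 µM; growth read once vehicle control cultures reached saturation at 30 °C; 1 = growth at the plate median or of vehicle wells; lower values mean less growth of the strain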
Conditions: S. cerevisiae deletion strains, growth OD

Measured: normalized growth

CC(C)NC[C@H](O)COc1cccc2ccccc12
inactive: locus YAL021C, strain ccr4, hits give low values 0.985 | locus YAL026C, strain drs2, hits give low values 1 | locus YAL030W, strain snc1, hits give low values 0.986 | locus YBL061C, strain skt5, hits give low values 0.984 | locus YBR009C, strain hhf1, hits give low values 0.98 | locus YBR021W, strain FUR4, hits give low values 0.997 | locus YBR023C, strain chs3, hits give low values 0.99 | locus YBR171W, strain sec66, hits give low values 0.989 | locus YBR229C, strain ROT2, hits give low values 1.01 | locus YBR231C, strain swc5, hits give low values 0.989 | locus YBR279W, strain paf1, hits give low values 0.99 | locus YCL011C, strain gbp2, hits give low values 0.993 | locus YCL016C, strain dcc1, hits give low values 0.991 | locus YCL029C, strain bik1, hits give low values 1.02 | locus YCL061C, strain MRC1, hits give low values 0.994 | locus YCL069W, strain vba3, hits give low values 0.993 | locus YCR088W, strain abp1, hits give low values 0.991 | locus YDL005C, strain med2, hits give low values 0.981 | locus YDL035C, strain GPR1, hits give low values 0.993 | locus YDL040C, strain nat1, hits give low values 0.992 | locus YDL074C, strain BRE1, hits give low values 1.02 | locus YDL101C, strain DUN1, hits give low values 1.01 | locus YDL134C, strain PPH21, hits give low values 0.979 | locus YDL185W, strain tfp1, hits give low values 1.03 | locus YDL192W, strain arf1, hits give low values 1.02 | locus YDR001C, strain nth1, hits give low values 0.991 | locus YDR069C, strain doa4, hits give low values 1 | locus YDR101C, strain arx1, hits give low values 1 | locus YDR137W, strain rgp1, hits give low values 1 | locus YDR159W, strain sac3, hits give low values 0.976 | locus YDR162C, strain NBP2, hits give low values 1 | locus YDR195W, strain ref2 0.962 | locus YDR297W, strain sur2, hits give low values 1.01 | locus YDR318W, strain mcm21, hits give low values 1.02 | locus YDR334W, strain swr1, hits give low values 0.999 | locus YDR335W, strain msn5, hits give low values 0.991 | locus YDR388W, hits give low values 1.02 | locus YDR392W, strain spt3, hits give low values 0.943 | locus YDR502C, strain sam2, hits give low values 1 | locus YEL003W, strain gim4, hits give low values 1 | locus YEL037C, strain rad23, hits give low values 1.02 | locus YEL061C, strain CIN8 (second series), hits give low values 0.993 | locus YEL061C, strain CIN8, hits give low values 1.01 | locus YER015W, strain faa2, hits give low values 0.969 | locus YER016W, strain bim1, hits give low values 0.986 | locus YER110C, hits give low values 1.02 | locus YER111C, strain swi4, hits give low values 0.986 | locus YER155C, strain BEM2 (second series), hits give low values 0.98 | locus YER155C, strain BEM2, hits give low values 1.01 | locus YER167W, strain BCK2, hits give low values 1 | locus YFR010W, strain ubp6, hits give low values 1.01 | locus YGL078C, strain dbp3, hits give low values 1.01 | locus YGL086W, strain mad1, hits give low values 0.994 | locus YGL167C, strain pmr1, hits give low values 0.982 | locus YGL173C, strain kem1, hits give low values 0.993 | locus YGL227W, strain vid30, hits give low values 0.992 | locus YGL240W, strain doc1, hits give low values 0.977 | locus YGL248W, strain PDE1, hits give low values 1.01 | locus YGL253W, strain hxk2, hits give low values 1 | locus YGR078C, strain PAC10, hits give low values 1.01 | locus YGR135W, strain pre9, hits give low values 1.02 | locus YGR252W, strain gcn5, hits give low values 0.992 | locus YHR013C, strain ard1, hits give low values 0.953 | locus YHR027C, strain rpn1, hits give low values 0.988 | locus YHR030C, strain SLT2, hits give low values 1.01 and 1.06 | locus YHR079C, strain IRE1 (second series), hits give low values 1.02 | locus YHR079C, strain IRE1, hits give low values 1.08 | locus YHR094C, strain hxt1, hits give low values 1.02 | locus YHR129C, strain ARP1, hits give low values 1.01 | locus YHR142W, strain chs7, hits give low values 1.01 | locus YHR200W, strain rpn10, hits give low values 1.02 | locus YIL066C, strain RNR3, hits give low values 1.01 | locus YIL073C, strain SPO22, hits give low values 1.04 | locus YIL125W, strain kgd1, hits give low values 1.02 | locus YIR030C, strain dcg1, hits give low values 1.03 | locus YJL092W, strain hpr5, hits give low values 0.993 | locus YJL095W, strain BCK1 (second series), hits give low values 0.987 | locus YJL095W, strain BCK1, hits give low values 1.01 and 1.02 | locus YJL115W, strain asf1, hits give low values 0.987 | locus YJL129C, strain trk1, hits give low values 1.01 | locus YJL134W, strain LCB3, hits give low values 1.01 | locus YJL154C, strain vps35, hits give low values 0.992 | locus YJL164C, strain tpk1, hits give low values 0.989 | locus YJL166W, strain qcr8, hits give low values 0.983 | locus YJL168C, strain set2, hits give low values 1.02 | locus YJL187C, strain SWE1 (second series), hits give low values 1.01 | locus YJL187C, strain SWE1, hits give low values 0.984 | locus YJR043C, strain POL32, hits give low values 1.01
